# Test results from PubChem BioAssay (Tox21).
# “And” between values parts separate entries of the source, which are not always exact repeats. Identical values can stand only once. Records with an inconclusive call do not appear. Where a call stands in place of a potency, no number is given. A structure can be active in one record and inactive in another. The source made the active and inactive calls. Calls come from the whole dose curve; as a rule, active = well fitted curve in the direction sought with a large enough effect in the repeat runs; inconclusive = weak or mixed curves; inactive = no such curve, though single readings can be large; an effect the other way counts as inactive or inconclusive.
# Columns and labels:
# [1] = qHTS RealTime-Glo MT Cell Viability Assay in HEK293 cells - 16 hour (AID 1224872); note: nearly all actives have a fitted effect of over 50% in size; note: potency is the fitted concentration of half-maximal effect
# How it was run: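 Assay medium contained NanoLuc luciferase plus cell-permeant prosubstrate, added with HEK293 cells at 600 cells/well. After 5 h at 37 C/5% CO2 compounds were added; plates stayed at 37 C for 40 h with serial luminescence reads.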
# [2] = qHTS RealTime-Glo MT Cell Viability Assay in HepG2 cells - 8 hour (AID 1224873); note: nearly all actives have a fitted effect of over 55% in size
# How it was run: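 Real-time viability: cells seeded at 600 per well together with NanoLuc and cell-permeant prosubstrate, compounds added after 5 h incubation. Luminescence tracked at 0, 8, 16, 24, 32 and 40 h of exposure.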
# [3] = qHTS RealTime-Glo MT Cell Viability Assay in HEK293 cells - 40 hour (AID 1224874); conditions: RealTime-Glo luminescence; max response: stronger effect = lower value; note: nearly all actives have a fitted effect of over 50% in size; note: potency is the fitted concentration of half-maximal effect
# How it was run: (§1)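 Nonlytic bioluminescent viability monitoring. HEK293 at 600 cells/well with reagent; 5 h settle; compound transfer by pintool; plates held at 37 C and read at set time points.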
# [4] = A CellTox Green Cytotoxicity Assay to monitor cytotoxicity in HEK293 cells - 24 hour (AID 1224875); note: series mostly up to about 77 µM; nearly all actives have a fitted effect of over 45% in size
# How it was run: (§2)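 Cytotoxicity was tracked continuously in HEK293 cells by a DNA-binding dye excluded from viable cells. Compounds were transferred in DMSO 5 h after seeding; fluorescence was recorded at intervals up to 40 h.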
# [5] = A CellTox Green Cytotoxicity Assay to monitor cytotoxicity in HepG2 cells - 16 hour (AID 1224876); note: nearly all actives have a fitted effect of over 45% in size
# How it was run: (§3)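 Real-time, homogeneous cytotoxicity readout: dead-cell DNA staining by CellTox Green in HepG2 monolayers, fluorescence measured at timed intervals up to 40 h of continuous compound exposure.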
# [6] = qHTS RealTime-Glo MT Cell Viability Assay in HepG2 cells - 32 hour (AID 1224877); note: nearly all actives have a fitted effect of over 55% in size
# How it was run: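 qHTS, HepG2, 600 cells/well, RealTime-Glo (NanoLuc + prosubstrate) added with cells; 5 h preincubation; DMSO compound addition; 37 C; luminescence at 0/8/16/24/32/40 h.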
# [7] = A CellTox Green Cytotoxicity Assay to monitor cytotoxicity in HepG2 cells - 24 hour (AID 1224878); note: nearly all actives have a fitted effect of over 45% in size; note: potency is the fitted concentration of half-maximal effect
# How it was run: as §3
# [8] = A CellTox Green Cytotoxicity Assay to monitor cytotoxicity in HepG2 cells - 40 hour (AID 1224879); note: nearly all actives have a fitted effect of over 40% in size; note: potency is the fitted concentration of half-maximal effect
# How it was run: as §3
# [9] = qHTS RealTime-Glo MT Cell Viability Assay in HEK293 cells - 0 hour (AID 1224880); note: top concentration of the series differs between compounds; nearly all actives have a fitted effect of over 45% in size
# How it was run: as §1
# [10] = A CellTox Green Cytotoxicity Assay to monitor cytotoxicity in HEK293 cells - 32 hour (AID 1224881); note: nearly all actives have a fitted effect of over 40% in size; note: potency is the fitted concentration of half-maximal effect
# How it was run: as §2
Compound,Potency [1],outcome [2],max response [3],Potency [4],Potency [5],outcome [6],Potency [7],Potency [8],Potency [9],Potency [10],Potency [3]
O=C1CCCCCN1,inactive,inactive,-1.34% (inactive) and -3.41% (inactive),inactive,inactive,inactive,inactive,inactive,inactive,inactive,
C1CNCCN1,inactive,inactive,0.515% (inactive) and 0.916% (inactive),inactive,inactive,inactive,inactive,inactive,inactive,inactive,
NC(=O)N/N=C/c1ccc([N+](=O)[O-])o1,inactive,inactive,-0.165% (inactive),inactive,inactive,inactive,inactive,inactive,inactive,inactive,
COc1cc2c(c(OC)c1OC)-c1ccc(OC)c(=O)cc1[C@@H](NC(C)=O)CC2,inactive,inactive,,inactive,inactive,inactive,inactive,54.3 µM (active) and inactive,inactive,inactive,0.0216 µM (active)
CCc1cc(C(N)=S)ccn1,inactive,inactive,1.51% (inactive) and 1.72% (inactive) and 1.47% (inactive),inactive,inactive,inactive,inactive,inactive,inactive,inactive,
CN(C)C=O,inactive,inactive,2.24% (inactive) and 2.36% (inactive),inactive,inactive,inactive,inactive,inactive,inactive,inactive,
NC(=O)c1ccc([N+](=O)[O-])cc1Cl,inactive,inactive,-1.29% (inactive) and 1.15% (inactive),inactive,inactive,inactive,inactive,inactive,inactive,inactive,
COC(=O)C1CCC(C(=O)OC)CC1 (stereo not drawn),inactive,inactive,7.05% (inactive) and -2.3% (inactive) and 3.36% (inactive),inactive,inactive,inactive,inactive,inactive,inactive,inactive,
O=c1cc[nH]c(=O)[nH]1,inactive,inactive,-9.27% (inactive) and 1.51% (inactive),inactive,inactive,inactive,inactive,inactive,inactive,inactive,
O=C(O)CN(CC(=O)O)CC(=O)O,inactive,inactive,3.36% (inactive) and 17.8% (inactive),inactive,inactive,inactive,inactive,inactive,inactive,inactive,
CC(=O)/C=C/C1=C(C)CCCC1(C)C,inactive,inactive,-10% (inactive) and 2.42% (inactive) and 0.0931% (inactive),inactive,inactive,inactive,inactive,inactive,inactive,inactive,
NCCNc1cccc2ccccc12,54.9 µM (active) and 47.8 µM (active) and inactive,inactive,0.781% (inactive),inactive,inactive,inactive,53.6 µM (active) and inactive,53.6 µM (active) and inactive,,inactive,54.9 µM (active) and 53.6 µM (active)
C#C[C@]1(O)CC[C@H]2[C@@H]3CCC4=CC(=O)CC[C@@H]4[C@H]3CC[C@@]21CC,43.6 µM (active) and inactive,inactive,-17.5% (inactive),,inactive,inactive,inactive and 38.9 µM (active),inactive and 43.6 µM (active),inactive,49.1 µM (active) and inactive,43.6 µM (active)
O=c1c(-c2ccc(O)cc2)coc2cc(O)cc(O)c12,21.9 µM (active),inactive,,inactive,inactive,inactive,inactive,inactive,inactive,inactive,19.2 µM (active) and 19.5 µM (active)
O=[N+]([O-])c1ccc(O)cc1,inactive,inactive,-24.7% (inactive) and -8.36% (inactive) and 4.76% (inactive),inactive,inactive,inactive,inactive,inactive,inactive,inactive,
C/C=C/c1ccc(O)c(OC)c1,inactive,inactive,-5.09% (inactive) and 1.37% (inactive) and 1.68% (inactive),inactive,inactive,inactive,inactive,inactive,inactive,inactive,
Oc1cccc(O)c1,inactive,inactive,-0.181% (inactive) and -6.38% (inactive) and 1.58% (inactive),inactive,inactive,inactive,inactive,inactive,inactive,inactive,
C[C@]12C=CC(=O)C=C1CC[C@@H]1[C@@H]2C(=O)C[C@@]2(C)[C@H]1CC[C@]2(O)C(=O)CO,inactive,inactive,-10.3% (inactive) and 0.237% (inactive) and 8.61% (inactive),inactive,inactive,inactive,inactive,inactive,inactive,inactive,
CC1=NN(c2ccccc2)C(=O)C1,inactive,inactive,-0.0619% (inactive) and 3.79% (inactive) and -1.74% (inactive),inactive,inactive,inactive,inactive,inactive,inactive,inactive,
NC(=O)N1c2ccccc2C=Cc2ccccc21,inactive,inactive,-19.3% (inactive) and 0.148% (inactive),inactive,inactive,inactive,inactive,inactive,inactive,inactive,34.5 µM (active)
CCCCCCCC(=O)OCC(O)CO (stereo not drawn),inactive,inactive,11.2% (inactive) and -0.735% (inactive),inactive,inactive,inactive,inactive,inactive,inactive,inactive,
C=C(C)C(N)=O,inactive,inactive,4.84% (inactive) and 13.1% (inactive),inactive,inactive,inactive,inactive,inactive,inactive,inactive,
CC(O)COc1ccccc1 (stereo not drawn),inactive,inactive,1.14% (inactive) and -0.457% (inactive) and -1.74% (inactive),inactive,inactive,inactive,inactive,inactive,inactive,inactive,
OCCCc1ccccc1,inactive,inactive,12.9% (inactive) and 2.88% (inactive),inactive,inactive,inactive,inactive,inactive,inactive,inactive,
CCOCCO,inactive,inactive,1.5% (inactive) and 7.11% (inactive),inactive,inactive,inactive,inactive,inactive,inactive,inactive,
CCCCCCCCCCCCCC(=O)OC(C)C,inactive and 4.36 µM (active),inactive,1.2% (inactive) and -0.28% (inactive),inactive,inactive,inactive,inactive,inactive,inactive,inactive,2.75 µM (active)
COc1ccc(C(=O)c2ccccc2)c(O)c1,inactive and 21.9 µM (active),inactive,-12.2% (inactive) and 5.78% (inactive),inactive,inactive,inactive,inactive,inactive,inactive,inactive,7.76 µM (active)
CCn1cc(C(=O)O)c(=O)c2ccc(C)nc21,inactive,inactive,3.61% (inactive) and -3.49% (inactive) and 2.76% (inactive),inactive,inactive,inactive,inactive,inactive,inactive,inactive,
Cc1c(N(C)C)c(=O)n(-c2ccccc2)n1C,inactive,inactive,8.84% (inactive) and 0.672% (inactive) and 6.67% (inactive),inactive,inactive,inactive,inactive,inactive,inactive,inactive,
